The list is not random: actives were taken first. Their share in the collection is about 4.1%.
CSC inhib: cancer stem cell viability inhibitors, primary screen, luminescence; 1.1% of 300,000 active; cancer stem cell-like cells viability; inhibition, % at 7.5 µM; in the data active = inhibition above about 75%; inconclusive = no clear call, values can overlap the other calls; tested in HMLE shEcad cells
aSyn UTR inh: MLPCN primary screen, SNCA 5' untranslated region. alpha-synuclein 5'UTR reporter, inhibitor activity. inhibition, % (tested at 7.5 µM). 0.82% of 300,000 active; in the data active = inhibition above about 60%; inconclusive = no clear call, values can overlap the other calls;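 note: H4 neuroglioblastoma cells stably carrying SNCA 5'UTR luciferase fusion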
A1 inh: caspase 3/7 activation in MEF A1-2A-BIM cells, primary screen, A1 inhibitor project, cell-based, luminescence, HTS; caspase activation, % (no concentration beside the values); Caspase-Glo 3/7 luminescence, 3 h; percent of clofoctol response, vehicle zero; 0.066% of 330,000 active; AID 2462, 2010;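 active = over half of replicate activation scores above 10%, or exactly half above 10 with the replicate mean above 10; inconclusive = replicate mean below 10 yet half the replicates above 10; inactive = over half of replicates below 10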
Beta apoptosis: inhibitors of cytokine-induced beta cell apoptosis, primary screen, luminescence; INS-1E cytokine-induced death, ATP luminescence, 48 h; percent of positive-control rescue, neutral wells zero; protection from apoptosis, % (test concentration not listed); 0.8% of 300,000 active; AID 435005, 2010;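 active = Every replicate reaches about 75%, or at least half do and their mean reaches it too, limit read from the data; inconclusive = At least half of replicates reach the limit but their mean does not; inactive = Under half of replicates reach the limit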;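 note: higher means more ATP so stronger rescue from cytokine killing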
Mdm2-MdmX inh: inhibitors of human Mdm2-MdmX association, primary screen, cell-based, luminescence, split luciferase, SaOS-2, uHTS | SaOS-2 split-luciferase Mdm2/MdmX complementation | inhibition, % at 8 µM | AID 485346, 2010 | Protein Mdm4 (Homo sapiens) + E3 ubiquitin-protein ligase Mdm2 (Homo sapiens), … | 3% of 330,000 active;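 active = inhibition of at least 50% at 8 µM in the primary screen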
Target sequence (O15151 whole entry, looked up): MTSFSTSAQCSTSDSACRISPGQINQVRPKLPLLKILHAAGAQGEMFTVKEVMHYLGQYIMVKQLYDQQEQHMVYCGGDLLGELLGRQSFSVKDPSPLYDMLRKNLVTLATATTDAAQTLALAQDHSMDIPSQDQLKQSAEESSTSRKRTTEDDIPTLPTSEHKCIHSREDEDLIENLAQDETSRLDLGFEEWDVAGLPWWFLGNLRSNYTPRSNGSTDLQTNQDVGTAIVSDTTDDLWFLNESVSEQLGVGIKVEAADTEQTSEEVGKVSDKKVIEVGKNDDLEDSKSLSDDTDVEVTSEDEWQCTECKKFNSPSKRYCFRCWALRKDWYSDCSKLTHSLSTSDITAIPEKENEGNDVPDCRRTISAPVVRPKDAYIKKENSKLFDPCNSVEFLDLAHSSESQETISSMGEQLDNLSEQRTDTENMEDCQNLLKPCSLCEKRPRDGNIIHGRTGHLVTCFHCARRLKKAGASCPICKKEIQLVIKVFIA
Target sequence (Q00987 whole entry, looked up): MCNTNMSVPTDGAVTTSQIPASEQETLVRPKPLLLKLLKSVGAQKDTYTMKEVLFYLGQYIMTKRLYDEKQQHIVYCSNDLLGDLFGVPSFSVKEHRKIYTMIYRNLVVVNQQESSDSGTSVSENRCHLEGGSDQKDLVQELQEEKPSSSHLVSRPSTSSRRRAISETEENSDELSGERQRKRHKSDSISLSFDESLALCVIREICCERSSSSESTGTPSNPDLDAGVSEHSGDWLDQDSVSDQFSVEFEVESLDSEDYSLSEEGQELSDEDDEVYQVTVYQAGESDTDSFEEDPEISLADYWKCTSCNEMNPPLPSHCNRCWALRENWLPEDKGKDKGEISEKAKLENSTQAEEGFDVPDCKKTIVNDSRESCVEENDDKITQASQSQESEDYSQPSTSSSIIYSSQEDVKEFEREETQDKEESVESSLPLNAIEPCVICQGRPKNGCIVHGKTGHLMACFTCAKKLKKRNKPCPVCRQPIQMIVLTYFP
Mdm2-MdmX conf: Mdm2-MdmX complex disruptors, retested hits, confirmation, luminescence, single concentration; shares compounds with Mdm2-MdmX inh; Mdm2-MdmX binding, luminescent assay; inhibition, % at 8 µM; 55% of 10,000 active; AID 489028, 2010; in the data active = inhibition above about 40%
Full FLuc ctr: full-length luciferase signal inhibition, confirmation, counter-screen for Mdm2/MdmX interaction inhibitor project, cell-based, single concentration, SaOS-2. shares compounds with Mdm2-MdmX inh. SaOS-2 full-length luciferase counterscreen, luminescence. inhibition, % at 8 µM. 77% of 6,200 active. AID 504607, 2011;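 active = mean inhibition at 8 µM reaching about 37%, which flags the compound as non-specific, limit read from the data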;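 note: p53-null SaOS-2 cells with luciferase driven by a doxycycline-inducible promoter; compound on cells about two nights before reading with doxycycline added after day one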
Hits are given with their value; - = inactive; ? = inconclusive; . = no result shown.

SMILES	CSC inhib	aSyn UTR inh	A1 inh	Beta apoptosis	Mdm2-MdmX inh	Mdm2-MdmX conf	Full FLuc ctr
CC(C)C(=O)N1CCN(c2ccc(NC(=O)c3ccc4c(c3)OCCO4)cc2Cl)CC1	.	-	-	-	60	80	65
O=S(=O)(NC1CCSc2ccccc21)c1ccc(Cl)nc1 (centres undefined)	-	-	-	-	-	.	.
Cc1cc(C)c2[nH]c(O)c(N=NC(=S)NCC3CCCO3)c2c1 (centres undefined)	-	-	-	-	-	.	.
O=C(CSc1nc2ccccc2c(=O)n1-c1ccc(OC(F)F)cc1)NC1CC1	-	.	-	-	-	.	.
O=C(CSc1nnc(COc2ccccc2)o1)N1CCCCC1	-	-	-	-	-	.	.
O=C(NCc1nc2ccccc2[nH]1)c1ccc(Cl)c(S(=O)(=O)N2CCCC2)c1	-	-	-	-	-	.	.
CC(C)(C)OC(=O)NCc1ccc(NC(=O)c2nc[nH]c2C(=O)NCCCCNC(=O)c2[nH]cnc2C(=O)Nc2ccc(CNC(=O)OC(C)(C)C)cc2)cc1	120	.	-	-	96	-	.
C/C=C\C(=O)Nc1cccc(C2=NOC3(C2)C[C@H](C(N)=O)N(C(=O)Cc2ccc([N+](=O)[O-])cc2)C3)c1 (some centres undefined)	-	-	-	-	-	.	.
O=c1nc2cccc3c2=c(/c1=C(\O)c1ccccc1)c1ccccc1c3=O	-	-	-	-	52	-	.
COc1ccc(OC)c(NC(=O)CS(=O)(=O)Cc2ccccc2)c1	.	-	.	.	-	.	.
CCOC(=O)N1CCN(S(=O)(=O)c2ccc(C(=O)Nc3sc4c(c3C(N)=O)CCN(CC)C4)cc2)CC1	-	-	-	.	79	-	.
CCOC(=O)c1cnc(Nc2nc3ccccc3o2)nc1C	-	85.9	-	-	57.3	58.2	43.5
CCc1cc(C)cc(OCCNC(=O)c2cncc(Br)c2)c1	-	-	-	-	59	-	.
C/C(=N\NC(=O)c1cccc(N/N=C(\C)c2ccc([N+](=O)[O-])cc2)c1)c1ccc([N+](=O)[O-])cc1	-	-	-	-	69	-	.
COc1ccc2nc(SCC(=O)N3CC(=O)Nc4ccccc43)c(C#N)cc2c1	-	-	-	-	65	68	46
CCOc1ccc(NC(=O)c2cccc(-n3cccc3)c2)cc1S(=O)(=O)N1CCOCC1	.	.	-	-	-	.	.
CC1(C)Cc2c(sc(NC(=O)c3ccc(S(=O)(=O)N4CCCC4)cc3)c2C#N)C(C)(C)N1	-	-	-	.	-	.	.
CN(C)CC(CCCCC(CN(C)C)C(=O)c1ccccc1)C(=O)c1ccccc1 (centres undefined)	.	-	.	.	56	43	54
C=CCCC(=O)Nc1nc(C)c(-c2csc(Nc3cc(OC)ccc3OC)n2)s1	?	-	-	-	65.7	60.0	45.8
C=C(C)Cn1c(SCC(=O)N/N=C/c2c(O)ccc3ccccc23)nc2ccccc2c1=O	103.3	-	-	-	82.6	56.3	-
CCCOc1ccc(/C=C/c2c([N+](=O)[O-])c(=O)n(C)c(=O)n2C)cc1	-	-	-	-	-	.	.
CCCCN(C)S(=O)(=O)c1ccc(C(=O)Nc2nnc(CSC)o2)cc1	-	-	-	.	51	-	.
CS(=O)(=O)c1ccc(N2CCN(c3ccccn3)CC2)c([N+](=O)[O-])c1	-	-	-	-	-	.	.
CCOC(=O)c1cnc(-c2ccccc2O)nc1Cl	-	-	-	-	-	.	.
CCOC(=O)N1CCN(S(=O)(=O)c2ccc(C(=O)Nc3sc4c(c3C(=O)OC)CCN(C)C4)cc2)CC1	-	-	-	.	100	-	.
SMILES	CSC inhib	aSyn UTR inh	A1 inh	Beta apoptosis	Mdm2-MdmX inh	Mdm2-MdmX conf	Full FLuc ctr
COc1ccc(-c2cn3c(C)c(C(=O)Nc4ccncc4)sc3n2)cc1	-	-	-	-	-	.	.
CCC(=O)N1c2ccc(S(=O)(=O)CCC(=O)N3CCN(c4ccccc4F)CC3)cc2CC1C (centres undefined)	-	-	-	-	-	.	.
O=C(C1CCCO1)N1CCN(S(=O)(=O)c2ccc(Cl)cc2)CC1 (centres undefined)	-	-	-	-	-	.	.
COc1ccc(S(=O)(=O)N2CCOc3ccccc32)cc1	-	-	-	-	60.5	63.0	54.2
CC(C)(C)c1ccc(-n2nc(C#N)c(Cl)cc2=O)cc1	.	-	.	.	100	100	-
c1ccc(-c2nnc(N3CCN(c4ccccn4)CC3)c3ccccc23)cc1	-	-	-	-	-	.	.
CCCc1cc(=O)oc2cc(OCC(=O)Nc3ccc(S(N)(=O)=O)cc3)ccc12	-	-	-	-	-	.	.
O=C(CCNC(=O)c1ccc([N+](=O)[O-])cc1)Oc1ccc(F)c(F)c1	-	.	-	-	-	.	.
COCCN(C(=O)COC(=O)/C=C/c1ccc2ccccc2n1)c1c(N)n(Cc2ccccc2)c(=O)[nH]c1=O	-	-	-	-	54	-	.
COc1ccc2nc3cc(Cl)ccc3c(Nc3cc(CN4CCCC4)c(O)c(CN4CCCC4)c3)c2n1	-	104	-	?	99	53	77
CS(=O)(=O)c1ccc(C(=O)NC2CCCCC2)cc1	-	-	-	-	55	-	.
Cc1ccc(/C=N/N2C(=S)SC(C)(C)C2N(O)C(=O)Nc2ccc([N+](=O)[O-])cc2)cc1 (centres undefined)	-	-	-	-	67	-	.
COc1ccc2c(c1)C=Cc1ccccc1O2	-	-	-	-	-	.	.
COc1ccc(OC)c(NC(=O)c2nc(S(=O)(=O)Cc3ccccc3)ncc2Cl)c1	106	99	-	80	100	93	51
COc1ccc(OC)c(S(=O)(=O)Nc2cc(OC)c(Cl)cc2OC)c1	-	-	-	-	-	.	.
COc1cc(NC(=O)c2cc3ccccc3cc2O)c(OC)cc1Cl	76.4	-	-	110.6	100.3	91.2	42.4
COC(=O)c1ccc(CSc2nnc(NC(C)C)s2)o1	-	-	-	.	-	.	.
COc1ccc(CCNC(=O)/C(C#N)=C2\N=C(NC(=O)c3ccco3)c3ccccc32)cc1	-	-	-	-	52.5	-	.
COc1cccc(/C=N/NC(=O)CNC(=O)C(c2ccccc2)c2ccccc2)c1O	.	-	-	-	57	68	-
CCC(CC)c1nnc(NC(=O)COc2ccc3c(C)cc(=O)oc3c2)s1	-	-	-	-	-	.	.
C=CCC[C@H](Cc1ccc(F)cc1)C(=O)OC[C@@H](Cc1c[nH]c2ccccc12)NC(=O)[C@@H](CC=C)CC(=O)NCCO	.	.	-	-	-	.	.
CC1(C(=O)Nc2cccc(-n3cnnn3)c2)Cc2ccccc2C(=O)O1 (centres undefined)	-	.	-	-	-	.	.
COc1ccc(C(CCNC(C)c2ccccc2)C(C)C)cc1 (centres undefined)	-	-	-	-	55	-	.
O=c1[nH]c(/C=C/c2cccc3ccccc23)nc2ccccc12	-	-	-	-	-	.	.
c1ccc(Nc2nc(NCc3ccco3)c3ccccc3n2)cc1	-	-	-	81.1	77.7	-	.
